A selection: hits, their analogues and other compounds. The true share with any hit is near 28%.
CD11b adhes enh = increases human CD11b/CD18 adhesion to fibrinogen; AID 1499; actives 0.07% (n = 93,000); activation, % at 10 µM; K562 CD11b/CD18 adhesion to fibrinogen, ATPlite luminescence;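 active = 10 µM primary screen giving 50% or more activity, confirmed by 40% or more on retest at that dose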
CYP2C19 inhib = human CYP2C19 inhibition. P33261. CYP2C19 Supersomes, luciferin-H EGE luminescence, 30 min. inhibition, % at 5 µM. actives 21% (n = 96,000). AID 778;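 active = CYP2C19 inhibition above a set limit at 5 µM in the primary screen, cut at about 50% in these data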;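 note: plate controls were negative control wells for no effect and 2.5 mM tranylcypromine positive control for full effect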
Target sequence (P33261 whole entry, looked up): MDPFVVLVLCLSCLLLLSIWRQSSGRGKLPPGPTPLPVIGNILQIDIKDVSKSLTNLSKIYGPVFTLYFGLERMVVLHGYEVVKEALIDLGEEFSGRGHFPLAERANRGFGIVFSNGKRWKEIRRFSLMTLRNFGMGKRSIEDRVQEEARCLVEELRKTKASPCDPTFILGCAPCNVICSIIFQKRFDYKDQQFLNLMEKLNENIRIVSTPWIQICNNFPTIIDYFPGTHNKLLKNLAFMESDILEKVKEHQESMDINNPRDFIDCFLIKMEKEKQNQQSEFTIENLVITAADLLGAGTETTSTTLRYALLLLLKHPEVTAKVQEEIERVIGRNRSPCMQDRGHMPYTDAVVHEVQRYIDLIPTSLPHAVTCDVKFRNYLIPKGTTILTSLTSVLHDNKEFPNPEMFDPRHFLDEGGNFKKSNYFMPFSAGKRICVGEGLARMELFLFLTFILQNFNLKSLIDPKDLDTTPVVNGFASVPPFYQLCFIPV
CYP2C19 act = activators of human cytochrome P450 2C19; AID 1025; recombinant CYP2C19, luciferin-H EGE luminescence; stronger effect = higher value; 0 = fully inhibited enzyme, 1 = untreated enzyme; 96,000 tested, under 10 active; P33261; activation factor at 5 µM;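 active = activation factor of at least 2 at 5 µM in the primary screen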;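 note: 0 = wells with 2.5 mM tranylcypromine and 1 = vehicle-only wells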
CYP2C9 activ = CYP2C9 (human) activation; recombinant CYP2C9, luciferin-H conversion, luminescence; stronger effect = higher value; factor 1 = untreated enzyme, 0 = blocked; activation factor at 5 µM; actives 1.4% (n = 96,000);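 active = activation factor of 2 or more for CYP2C9 at a 5 µM dose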;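 note: 0 = sulfaphenazole-blocked wells and 1 = vehicle-only wells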
CD11b adhes inh = blocks human CD11b/CD18 adhesion to fibrinogen. P05107+P11215. K562 CD11b/CD18 adhesion to fibrinogen, ATPlite luminescence; Mn2+ added to activate the integrin. inhibition, % at 10 µM. actives 0.54% (n = 93,000). AID 1497;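 active = primary inhibition of 50% or more at 10 µM, then 40% or more on retest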
CYP2C9 inhib = inhibitors of human CYP2C9. P11712. CYP2C9 Supersomes, luciferin-H conversion, luminescence. inhibition, % at 5 µM. actives 20% (n = 96,000). AID 777;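 active = blocking of liver enzyme CYP2C9 beyond about 50% at 5 µM, limit read from the data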
Active calls of the source: *; . = no result shown.

SMILES	CD11b adhes enh	CYP2C19 inhib	CYP2C19 act	CYP2C9 activ	CD11b adhes inh	CYP2C9 inhib
Cc1noc(C)c1COC(=O)CCOc1ccccc1	-2	48	0.5	1.1	-2	-7
Cc1csc(NC(=O)CSc2nnc(Cn3c(=O)sc4ccccc43)n2-c2ccccc2)n1	2	-12	1.1	0.4	-9	61*
C=CCn1cnc2scc(-c3ccc(C)cc3)c2c1=O	0	92*	0.1	0.3	-31	65*
O=C(CSc1nnc(CNC(=O)c2cccs2)o1)NC1CCCCC1	3	-16	1.2	1.2	-4	-23
COc1ccc2cc(CCNC(=O)c3ccc4c(c3)OCO4)c(=O)[nH]c2c1	8	37	0.6	0.2	5	82*
O=C(CCCN1C(=O)CSc2ncccc21)N1CCN(Cc2ccccc2)CC1	-2	18	0.8	0.8	-2	19
CC(C)(C)n1nnnc1C(c1cccnc1)N1CCN(c2ccccc2)CC1 (stereo not given)	.	59*	0.4	0.8	.	19
CS(=O)(=O)c1ccccc1COC(=O)Nc1ccc(Cl)cc1	.	69*	0.3	1	.	-1
COCCNCC#CCOc1ccc(OC)cc1	-3	5	0.9	1	26	-2
O=C(N/C(=C\c1cccnc1)C(=O)N1CCOCC1)c1cccc(Br)c1	0	6	0.9	0.9	9	6
COc1ccc(C)cc1NS(=O)(=O)c1cn(C)c(=O)n(C)c1=O	0	37	0.6	1.1	-13	-9
CCc1nc(SCC(=O)Nc2ccc3c(c2)OCCO3)c2oc3ccccc3c2n1	.	24	0.8	0.5	.	52*
COc1ccc(-c2cc(C(F)(F)F)nc(SCC(=O)Nc3cc(C)on3)n2)cc1	-5	-6	1.1	1.1	-3	-10
CC(=O)Nc1ccc(S(=O)(=O)NCc2ccc3c(c2)cc(C)n3C)cc1	9	33	0.7	0.5	10	47
COc1ccccc1CNC(=O)C1CCCN1S(=O)(=O)c1cccc2cccnc12 (stereo not given)	4	83*	0.2	0.9	-1	11
O=C(CSc1ncc(-c2ccc(F)cc2)n1Cc1ccco1)Nc1ccc2c(c1)OCO2	-5	19	0.8	0.3	69	73*
COc1ccc(OC)c(C2=NOC(C(=O)NCCN3CCOCC3)C2)c1 (stereo not given)	0	17	0.8	1.5	-1	-49
CCC(C)(c1nnnn1-c1c(C)cccc1C)N(N=O)c1cccc(C(F)(F)F)c1 (stereo not given)	-1	.	.	.	15	.
N#Cc1nn(-c2ccccc2)nc1N1CCCCC1	-2	16	0.8	0.5	-15	51*
COc1cccc(NS(=O)(=O)Cc2ccccc2)c1	.	49	0.5	0.9	.	8
COc1cc(C)c(C)cc1S(=O)(=O)N1CCN(Cc2ccc3c(c2)OCO3)CC1	4	62*	0.4	1	11	-2
COc1cccc(-c2nc(CS(=O)CC(=O)NC3CCCC3)c(C)o2)c1 (stereo not given)	-2	30	0.7	0.4	-10	57*
Cc1ccc(Nc2c3c(nc4ncnn24)CCC3)cc1	3	60*	0.4	0.8	-15	19
CCOc1ccccc1C1CC(=O)Nc2cc(OC)c(OC)c(OC)c21 (stereo not given)	-2	8	0.9	1	33	-1
COc1ccc(-c2[nH]c(-c3ccc(F)cc3)nc2SCC(=O)NCc2ccco2)cc1OC	-1	51*	0.5	0.5	-8	48
CC(CN1CCOCC1)OC(=O)c1cccc(Br)c1 (stereo not given)	-2	60*	0.4	1	-3	-1
CCc1ccccc1NC(=O)CSc1nc(-c2ccccc2)nn1C(=O)c1cccc([N+](=O)[O-])c1	.	76*	0.2	0.3	.	74*

Bioassay records from PubChem BioAssay.
